Measured values taken from article PMC7862700, “An all-to-all approach to the identification of sequence-specific readers for epigenetic DNA modifications on cytosine”.

Assays:
Assay in all cases: DAPPL (digital affinity profiling via proximity ligation, sequencing); 10 mM Tris-HCl pH 7.5, 50 mM NaCl, 1 mM DTT, 4% glycerol, room temperature, 30 min; GST-TFs on glutathione beads, 16-mer random dsDNA library, 0.1% formaldehyde crosslink after washing; high values mean tight binding
FLI1 = biological target: T1, FLI1 (Homo sapiens, UniProt Q01543 1-452); details: protein: recombinant; tags: N-terminal GST; dsDNA, one strand shown
T1 sequence: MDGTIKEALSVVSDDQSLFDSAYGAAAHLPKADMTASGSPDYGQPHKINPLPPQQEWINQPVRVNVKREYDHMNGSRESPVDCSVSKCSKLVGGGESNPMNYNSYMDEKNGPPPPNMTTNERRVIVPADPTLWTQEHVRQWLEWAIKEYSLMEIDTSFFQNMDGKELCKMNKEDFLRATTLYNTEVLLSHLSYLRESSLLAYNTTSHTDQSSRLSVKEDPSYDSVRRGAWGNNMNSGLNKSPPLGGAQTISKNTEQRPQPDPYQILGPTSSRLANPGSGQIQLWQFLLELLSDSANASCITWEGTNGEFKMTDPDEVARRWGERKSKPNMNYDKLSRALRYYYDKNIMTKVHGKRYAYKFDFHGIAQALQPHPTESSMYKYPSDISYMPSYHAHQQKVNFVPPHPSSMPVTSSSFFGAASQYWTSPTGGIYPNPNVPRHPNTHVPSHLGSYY
Procedure, shortened: (§1)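 In yeast, human transcription factors were expressed with a GST fusion, then pulled down on glutathione beads and given DNA barcodes. Pooled with a tag-only sample, they were exposed to 200 nmole of a 16-mer random double-stranded DNA library (Tris/NaCl/DTT/glycerol buffer, room temperature, 30 min), washed, crosslinked with 0.1% formaldehyde, proximity-ligated using BsaI/T4 ligase for 1 h at 37 °C, PCR-amplified and read on an Illumina NextSeq500. Each hexamer's frequency of reads for a factor, divided by the matching frequency for the tag-only sample, gives the binding signal.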

ELK1 = biological target: T2, ELK1 (Homo sapiens, UniProt P19419 1-428); details: protein: recombinant; tags: N-terminal GST; dsDNA, one strand shown
T2 sequence: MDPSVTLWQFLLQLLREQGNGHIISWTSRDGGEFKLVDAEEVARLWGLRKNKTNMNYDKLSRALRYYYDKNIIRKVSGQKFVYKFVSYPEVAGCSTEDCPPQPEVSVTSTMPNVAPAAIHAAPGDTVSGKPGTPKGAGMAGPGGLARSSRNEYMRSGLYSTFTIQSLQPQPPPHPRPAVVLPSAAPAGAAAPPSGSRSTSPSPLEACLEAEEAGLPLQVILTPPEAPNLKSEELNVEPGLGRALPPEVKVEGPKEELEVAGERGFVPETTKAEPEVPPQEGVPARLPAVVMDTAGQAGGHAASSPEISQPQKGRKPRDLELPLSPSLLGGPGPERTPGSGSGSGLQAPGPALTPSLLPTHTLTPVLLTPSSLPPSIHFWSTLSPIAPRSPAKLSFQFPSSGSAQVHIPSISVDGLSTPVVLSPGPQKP
Procedure, shortened: as §1

GABPA = biological target: T3, GABPA (Homo sapiens, UniProt Q06546 1-454); details: protein: recombinant; tags: N-terminal GST; dsDNA, one strand shown
T3 sequence: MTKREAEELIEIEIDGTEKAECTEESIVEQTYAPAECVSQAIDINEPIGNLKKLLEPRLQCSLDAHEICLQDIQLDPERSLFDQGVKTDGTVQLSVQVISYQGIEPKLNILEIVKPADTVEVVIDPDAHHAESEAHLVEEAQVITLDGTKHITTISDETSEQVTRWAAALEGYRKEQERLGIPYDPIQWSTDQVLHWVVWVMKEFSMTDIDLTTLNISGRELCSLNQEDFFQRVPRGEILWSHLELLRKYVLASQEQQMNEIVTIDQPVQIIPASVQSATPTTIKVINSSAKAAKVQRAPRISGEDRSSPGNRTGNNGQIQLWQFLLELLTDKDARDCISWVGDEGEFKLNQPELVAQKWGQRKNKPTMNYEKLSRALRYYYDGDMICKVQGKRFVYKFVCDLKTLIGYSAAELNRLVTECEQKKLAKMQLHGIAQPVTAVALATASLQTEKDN
Procedure, shortened: as §1

ERG = biological target: T4, ERG (Homo sapiens, UniProt P11308 1-479); details: protein: recombinant; tags: N-terminal GST; dsDNA, one strand shown
T4 sequence: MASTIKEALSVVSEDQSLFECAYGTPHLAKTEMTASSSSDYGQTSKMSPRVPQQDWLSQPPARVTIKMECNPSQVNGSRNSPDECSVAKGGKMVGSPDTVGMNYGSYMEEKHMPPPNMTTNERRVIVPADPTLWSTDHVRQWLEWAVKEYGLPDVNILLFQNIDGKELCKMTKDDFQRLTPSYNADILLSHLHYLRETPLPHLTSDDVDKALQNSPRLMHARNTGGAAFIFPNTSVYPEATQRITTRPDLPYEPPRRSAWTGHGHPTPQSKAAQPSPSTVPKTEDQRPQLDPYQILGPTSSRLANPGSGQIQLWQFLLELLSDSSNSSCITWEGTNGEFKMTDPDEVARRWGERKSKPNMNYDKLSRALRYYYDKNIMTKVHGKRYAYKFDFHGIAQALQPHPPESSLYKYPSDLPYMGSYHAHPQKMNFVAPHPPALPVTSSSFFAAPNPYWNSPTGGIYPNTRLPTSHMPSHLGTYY
Procedure, shortened: as §1

ELF1 = ELF1 (Homo sapiens, UniProt P32519 1-619); details: protein: recombinant; tags: N-terminal GST; dsDNA, one strand shown
Procedure, shortened: as §1

EHF = biological target: T5, EHF (Homo sapiens, UniProt Q9NZC4 1-300); details: protein: recombinant; tags: N-terminal GST; dsDNA, one strand shown
T5 sequence: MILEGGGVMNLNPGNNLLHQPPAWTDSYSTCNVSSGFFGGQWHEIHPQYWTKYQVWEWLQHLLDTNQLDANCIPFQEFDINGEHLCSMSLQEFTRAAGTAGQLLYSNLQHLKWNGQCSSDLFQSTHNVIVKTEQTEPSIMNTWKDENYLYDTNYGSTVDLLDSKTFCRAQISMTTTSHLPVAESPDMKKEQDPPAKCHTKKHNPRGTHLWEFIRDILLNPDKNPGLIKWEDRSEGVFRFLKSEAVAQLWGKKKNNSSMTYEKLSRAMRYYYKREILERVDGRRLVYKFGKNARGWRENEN
Procedure, shortened: as §1

SPI1 = SPI1 (Homo sapiens, UniProt P17947 1-270); details: protein: recombinant; tags: N-terminal GST; dsDNA, one strand shown
Procedure, shortened: as §1

SPIB = SPIB (Homo sapiens, UniProt Q01892 1-262); details: protein: recombinant; tags: N-terminal GST; dsDNA, one strand shown
Procedure, shortened: as §1

ELK3 = biological target: T6, ELK3 (Homo sapiens, UniProt P41970 1-407); details: protein: recombinant; tags: N-terminal GST; dsDNA, one strand shown
T6 sequence: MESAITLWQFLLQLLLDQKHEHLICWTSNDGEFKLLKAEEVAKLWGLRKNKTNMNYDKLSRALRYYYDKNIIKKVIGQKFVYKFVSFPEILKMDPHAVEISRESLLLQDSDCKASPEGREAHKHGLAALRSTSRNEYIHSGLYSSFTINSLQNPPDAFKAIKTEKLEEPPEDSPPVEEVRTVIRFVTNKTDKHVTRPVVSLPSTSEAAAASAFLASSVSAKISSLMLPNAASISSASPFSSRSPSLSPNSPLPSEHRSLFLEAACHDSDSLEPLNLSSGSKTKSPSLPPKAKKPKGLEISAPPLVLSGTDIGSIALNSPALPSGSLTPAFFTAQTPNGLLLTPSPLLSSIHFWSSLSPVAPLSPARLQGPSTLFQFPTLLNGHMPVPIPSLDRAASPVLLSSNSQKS
Procedure, shortened: as §1

FEV = biological target: T7, FEV (Homo sapiens, UniProt Q99581 1-238); details: protein: recombinant; tags: N-terminal GST; dsDNA, one strand shown
T7 sequence: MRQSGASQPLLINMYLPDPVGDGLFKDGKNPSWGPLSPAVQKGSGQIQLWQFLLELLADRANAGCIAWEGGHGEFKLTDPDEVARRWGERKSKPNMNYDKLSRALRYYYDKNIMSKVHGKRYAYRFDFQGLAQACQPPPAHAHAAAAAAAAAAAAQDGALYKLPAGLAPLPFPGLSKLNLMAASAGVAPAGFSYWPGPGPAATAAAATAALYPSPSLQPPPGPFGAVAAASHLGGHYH
Procedure, shortened: as §1

ETV5 = ETV5 (Homo sapiens, UniProt P41161 1-510); details: protein: recombinant; tags: N-terminal GST; dsDNA, one strand shown
Procedure, shortened: as §1

HSF1 = HSF1 (Homo sapiens, UniProt Q00613 1-529); details: protein: recombinant; tags: N-terminal GST; chain copies: 3; dsDNA, one strand shown
Procedure, shortened: as §1

SPIC = biological target: T8, SPIC (Homo sapiens, UniProt Q8N5J4 1-248); details: protein: recombinant; tags: N-terminal GST; dsDNA, one strand shown
T8 sequence: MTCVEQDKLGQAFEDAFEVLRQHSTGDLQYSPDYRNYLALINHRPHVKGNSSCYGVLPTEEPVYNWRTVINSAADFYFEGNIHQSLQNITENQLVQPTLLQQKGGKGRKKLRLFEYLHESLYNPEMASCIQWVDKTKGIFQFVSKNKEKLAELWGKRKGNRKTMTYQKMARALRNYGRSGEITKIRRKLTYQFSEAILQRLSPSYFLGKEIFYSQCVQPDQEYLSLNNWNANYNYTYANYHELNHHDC
Procedure, shortened: as §1

ELF4 = ELF4 (Homo sapiens, UniProt Q99607 1-663); details: protein: recombinant; tags: N-terminal GST; dsDNA, one strand shown
Procedure, shortened: as §1

ELK4 = biological target: T9, ELK4 (Homo sapiens, UniProt P28324-2 1-405); details: protein: recombinant; tags: N-terminal GST; dsDNA, one strand shown
T9 sequence: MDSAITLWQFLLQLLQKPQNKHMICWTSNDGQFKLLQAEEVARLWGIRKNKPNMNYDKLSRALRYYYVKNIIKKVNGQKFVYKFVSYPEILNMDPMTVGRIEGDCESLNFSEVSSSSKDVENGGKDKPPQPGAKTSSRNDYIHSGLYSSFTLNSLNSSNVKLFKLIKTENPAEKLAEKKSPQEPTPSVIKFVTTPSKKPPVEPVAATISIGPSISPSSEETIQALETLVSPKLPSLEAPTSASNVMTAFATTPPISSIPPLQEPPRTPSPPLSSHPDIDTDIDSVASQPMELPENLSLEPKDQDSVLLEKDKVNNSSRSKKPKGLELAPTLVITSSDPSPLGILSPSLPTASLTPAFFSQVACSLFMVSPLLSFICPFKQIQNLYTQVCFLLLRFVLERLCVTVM
Procedure, shortened: as §1

ETV2 = biological target: T10, ETV2 (Homo sapiens, UniProt O00321 1-342); details: protein: recombinant; tags: N-terminal GST; dsDNA, one strand shown
T10 sequence: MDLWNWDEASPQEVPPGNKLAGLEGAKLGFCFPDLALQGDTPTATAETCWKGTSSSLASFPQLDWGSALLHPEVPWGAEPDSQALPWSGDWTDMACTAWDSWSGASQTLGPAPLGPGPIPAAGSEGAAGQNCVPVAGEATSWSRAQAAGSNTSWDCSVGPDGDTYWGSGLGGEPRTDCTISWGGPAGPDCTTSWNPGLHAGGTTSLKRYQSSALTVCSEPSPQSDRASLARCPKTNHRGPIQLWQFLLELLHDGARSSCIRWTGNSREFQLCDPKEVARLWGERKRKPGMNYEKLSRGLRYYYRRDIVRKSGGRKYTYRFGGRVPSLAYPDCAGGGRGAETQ
Procedure, shortened: as §1

ELF3 = biological target: T11, ELF3 (Homo sapiens, UniProt P78545 1-371); details: protein: recombinant; tags: N-terminal GST; dsDNA, one strand shown
T11 sequence: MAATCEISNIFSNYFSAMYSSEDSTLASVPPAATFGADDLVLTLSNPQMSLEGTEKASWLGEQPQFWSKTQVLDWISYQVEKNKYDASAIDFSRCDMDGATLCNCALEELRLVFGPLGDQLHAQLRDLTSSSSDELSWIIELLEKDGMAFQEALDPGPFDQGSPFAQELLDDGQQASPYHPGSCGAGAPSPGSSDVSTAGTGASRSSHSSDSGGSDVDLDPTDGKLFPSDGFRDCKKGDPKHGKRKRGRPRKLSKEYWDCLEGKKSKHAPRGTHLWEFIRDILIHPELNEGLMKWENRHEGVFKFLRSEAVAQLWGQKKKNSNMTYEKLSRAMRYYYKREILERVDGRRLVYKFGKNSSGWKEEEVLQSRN
Procedure, shortened: as §1

CRX = CRX (Homo sapiens, UniProt O43186 1-299); details: protein: recombinant; tags: N-terminal GST; dsDNA, one strand shown
Procedure, shortened: as §1

ETV1 = ETV1 (Homo sapiens, UniProt P50549 1-477); details: protein: recombinant; tags: N-terminal GST; dsDNA, one strand shown
Procedure, shortened: as §1

Sequence of SPIB (Q01892 whole entry): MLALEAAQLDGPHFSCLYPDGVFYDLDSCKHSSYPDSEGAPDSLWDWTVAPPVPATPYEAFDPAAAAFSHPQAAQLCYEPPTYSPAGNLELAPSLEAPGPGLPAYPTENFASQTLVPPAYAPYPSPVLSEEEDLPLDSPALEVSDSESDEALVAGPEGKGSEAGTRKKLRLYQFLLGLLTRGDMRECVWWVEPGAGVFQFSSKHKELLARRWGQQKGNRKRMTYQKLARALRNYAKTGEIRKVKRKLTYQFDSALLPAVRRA
Sequence of ELF1 (P32519 whole entry): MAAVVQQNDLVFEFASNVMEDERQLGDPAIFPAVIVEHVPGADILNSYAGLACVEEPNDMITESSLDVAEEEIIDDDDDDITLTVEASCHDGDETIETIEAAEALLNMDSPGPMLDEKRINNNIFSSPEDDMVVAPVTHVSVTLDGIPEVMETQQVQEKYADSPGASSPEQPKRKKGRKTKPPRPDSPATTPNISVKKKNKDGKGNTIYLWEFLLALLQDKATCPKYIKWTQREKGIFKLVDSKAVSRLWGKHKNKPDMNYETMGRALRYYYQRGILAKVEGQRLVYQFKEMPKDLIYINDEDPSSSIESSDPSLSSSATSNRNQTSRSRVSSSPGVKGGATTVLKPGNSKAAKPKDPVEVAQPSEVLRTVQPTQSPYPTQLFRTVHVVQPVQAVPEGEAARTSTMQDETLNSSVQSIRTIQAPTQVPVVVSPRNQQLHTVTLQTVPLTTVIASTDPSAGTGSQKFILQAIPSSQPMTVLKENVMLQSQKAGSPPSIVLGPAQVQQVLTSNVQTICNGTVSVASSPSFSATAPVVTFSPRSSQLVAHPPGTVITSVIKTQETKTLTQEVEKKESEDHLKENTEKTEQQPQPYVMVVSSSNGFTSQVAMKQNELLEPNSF
Sequence of ETV1 (P50549 whole entry): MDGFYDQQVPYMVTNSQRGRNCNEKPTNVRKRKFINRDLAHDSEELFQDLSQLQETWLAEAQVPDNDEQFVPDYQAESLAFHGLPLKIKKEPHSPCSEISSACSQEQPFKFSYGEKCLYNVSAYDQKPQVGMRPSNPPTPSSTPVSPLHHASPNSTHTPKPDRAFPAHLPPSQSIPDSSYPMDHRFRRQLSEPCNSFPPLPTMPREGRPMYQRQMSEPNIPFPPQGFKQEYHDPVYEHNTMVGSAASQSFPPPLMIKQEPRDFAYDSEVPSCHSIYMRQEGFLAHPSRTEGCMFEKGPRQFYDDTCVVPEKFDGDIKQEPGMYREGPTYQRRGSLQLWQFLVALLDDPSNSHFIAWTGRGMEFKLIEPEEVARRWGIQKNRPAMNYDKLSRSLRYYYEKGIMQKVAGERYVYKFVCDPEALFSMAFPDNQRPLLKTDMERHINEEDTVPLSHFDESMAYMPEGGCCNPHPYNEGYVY
Sequence of CRX (O43186 whole entry): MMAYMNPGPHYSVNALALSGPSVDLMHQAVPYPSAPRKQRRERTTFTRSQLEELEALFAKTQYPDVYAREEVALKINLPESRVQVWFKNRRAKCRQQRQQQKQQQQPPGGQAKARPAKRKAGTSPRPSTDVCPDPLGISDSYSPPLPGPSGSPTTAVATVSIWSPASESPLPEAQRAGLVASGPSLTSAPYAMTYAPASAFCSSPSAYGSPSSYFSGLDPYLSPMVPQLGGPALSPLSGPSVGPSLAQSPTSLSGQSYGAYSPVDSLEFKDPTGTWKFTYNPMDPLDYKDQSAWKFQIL
Sequence of HSF1 (Q00613 whole entry): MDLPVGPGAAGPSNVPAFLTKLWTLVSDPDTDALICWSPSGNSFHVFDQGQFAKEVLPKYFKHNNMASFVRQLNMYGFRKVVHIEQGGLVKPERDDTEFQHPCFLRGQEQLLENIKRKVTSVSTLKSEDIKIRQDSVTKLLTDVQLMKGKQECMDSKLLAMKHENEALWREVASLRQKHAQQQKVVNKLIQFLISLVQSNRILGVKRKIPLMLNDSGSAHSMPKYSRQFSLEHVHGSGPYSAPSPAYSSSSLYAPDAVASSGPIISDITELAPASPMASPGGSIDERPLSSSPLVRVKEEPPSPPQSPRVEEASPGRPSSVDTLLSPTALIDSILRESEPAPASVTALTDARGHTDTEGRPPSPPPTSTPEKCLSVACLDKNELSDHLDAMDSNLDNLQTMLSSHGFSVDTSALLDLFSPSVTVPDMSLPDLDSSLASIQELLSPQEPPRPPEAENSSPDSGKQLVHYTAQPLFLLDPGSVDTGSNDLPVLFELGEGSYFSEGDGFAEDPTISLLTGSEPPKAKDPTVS
Sequence of ETV5 (P41161 whole entry): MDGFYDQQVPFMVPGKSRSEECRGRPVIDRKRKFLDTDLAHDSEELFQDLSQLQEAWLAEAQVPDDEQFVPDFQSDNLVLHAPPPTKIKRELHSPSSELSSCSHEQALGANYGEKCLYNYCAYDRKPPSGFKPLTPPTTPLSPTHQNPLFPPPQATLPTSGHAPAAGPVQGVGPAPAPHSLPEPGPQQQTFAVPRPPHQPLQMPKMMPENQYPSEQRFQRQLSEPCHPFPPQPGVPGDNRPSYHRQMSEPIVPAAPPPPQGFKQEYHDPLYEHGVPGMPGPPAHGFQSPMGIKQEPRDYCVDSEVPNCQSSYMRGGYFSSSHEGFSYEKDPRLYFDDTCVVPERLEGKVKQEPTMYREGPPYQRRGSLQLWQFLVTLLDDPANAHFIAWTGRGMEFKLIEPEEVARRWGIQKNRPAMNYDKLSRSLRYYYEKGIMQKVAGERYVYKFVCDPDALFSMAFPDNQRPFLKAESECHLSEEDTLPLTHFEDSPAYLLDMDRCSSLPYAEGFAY
Sequence of ELF4 (Q99607 whole entry): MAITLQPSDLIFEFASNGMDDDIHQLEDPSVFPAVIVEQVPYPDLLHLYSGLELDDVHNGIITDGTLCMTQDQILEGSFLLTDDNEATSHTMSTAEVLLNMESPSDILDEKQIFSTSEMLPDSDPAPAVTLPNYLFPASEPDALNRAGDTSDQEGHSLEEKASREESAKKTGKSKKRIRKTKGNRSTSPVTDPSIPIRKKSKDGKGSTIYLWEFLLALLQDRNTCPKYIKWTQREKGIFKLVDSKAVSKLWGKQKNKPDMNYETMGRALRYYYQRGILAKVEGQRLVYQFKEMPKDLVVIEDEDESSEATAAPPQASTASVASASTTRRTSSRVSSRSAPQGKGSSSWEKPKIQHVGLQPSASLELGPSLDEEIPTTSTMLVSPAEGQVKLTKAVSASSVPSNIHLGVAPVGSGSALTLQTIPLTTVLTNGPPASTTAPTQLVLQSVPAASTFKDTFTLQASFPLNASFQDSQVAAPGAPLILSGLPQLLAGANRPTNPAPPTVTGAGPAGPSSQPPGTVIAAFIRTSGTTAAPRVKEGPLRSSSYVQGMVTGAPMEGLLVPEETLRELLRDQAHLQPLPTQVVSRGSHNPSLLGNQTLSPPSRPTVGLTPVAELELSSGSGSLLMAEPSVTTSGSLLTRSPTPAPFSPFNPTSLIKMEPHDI

CCCGTT
binding signal (FLI1): 1.17 fold enrichment (6-mer frequency, TF over GST control) | binding signal (ELK1): 1.08 fold enrichment (6-mer frequency, TF over GST control) | binding signal (GABPA): 1.21 fold enrichment (6-mer frequency, TF over GST control) | binding signal (ERG): 1.26 fold enrichment (6-mer frequency, TF over GST control) | binding signal (ELF1): 1.12 fold enrichment (6-mer frequency, TF over GST control) | binding signal (EHF): 1.15 fold enrichment (6-mer frequency, TF over GST control) | binding signal (SPI1): 1.28 fold enrichment (6-mer frequency, TF over GST control) | binding signal (SPIB): 1.19 fold enrichment (6-mer frequency, TF over GST control) | binding signal (ELK3): 1.18 fold enrichment (6-mer frequency, TF over GST control) | binding signal (FEV): 1.13 fold enrichment (6-mer frequency, TF over GST control) | binding signal (ETV5): 1.21 fold enrichment (6-mer frequency, TF over GST control) | binding signal (HSF1): 1.03 fold enrichment (6-mer frequency, TF over GST control) | binding signal (SPIC): 1.07 fold enrichment (6-mer frequency, TF over GST control) | binding signal (ELF4): 1.15 fold enrichment (6-mer frequency, TF over GST control) | binding signal (ELK4): 1.06 fold enrichment (6-mer frequency, TF over GST control) | binding signal (ETV2): 1.18 fold enrichment (6-mer frequency, TF over GST control) | binding signal (ELF3): 1.26 fold enrichment (6-mer frequency, TF over GST control) | binding signal (CRX): 1.02 fold enrichment (6-mer frequency, TF over GST control) | binding signal (ETV1): 1.03 fold enrichment (6-mer frequency, TF over GST control)
